Source: article PMC4081100, “A DNA-binding-site landscape and regulatory network analysis for NAC transcription factors in Arabidopsis thaliana”

What was measured:
Assay in all cases: universal protein binding microarray (PBM); transcription factors of Arabidopsis thaliana; high values mean tight binding
GST-ANAC092(1-176) = target: T1, GST-ANAC092(1-176) (Arabidopsis thaliana, UniProt Q9FKA0 1-176); details: protein: recombinant; tags: GST; chain copies: 2; dsDNA, one strand shown
T1 sequence: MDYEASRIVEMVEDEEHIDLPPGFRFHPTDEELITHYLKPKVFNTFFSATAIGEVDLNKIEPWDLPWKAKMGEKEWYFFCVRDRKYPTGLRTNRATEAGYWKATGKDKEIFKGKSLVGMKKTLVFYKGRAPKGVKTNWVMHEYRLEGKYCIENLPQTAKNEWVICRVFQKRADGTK
How it was run: (§1)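 For zinc-finger proteins, zinc acetate was added while GST-tagged NAC-domain, full-length or DNA-binding-domain proteins were induced in cells. Purification used glutathione–Sepharose 4B, and quantification used A280 or anti-GST western blot. Custom all-10-mer Agilent 4 × 180K arrays, made double-stranded by primer extension, each received a protein at 200 to 500 nM final in duplicate. Scoring covered gapped and ungapped 8-mers, with binding given as the normalised enrichment score (E-score).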

GST-NTL6(1-168) = GST-NTL6(1-168) (Arabidopsis thaliana, UniProt Q9SCK6 1-168); details: protein: recombinant; tags: GST; chain copies: 2; dsDNA, one strand shown
Sequence of GST-NTL6(1-168) (Q9SCK6 1-168): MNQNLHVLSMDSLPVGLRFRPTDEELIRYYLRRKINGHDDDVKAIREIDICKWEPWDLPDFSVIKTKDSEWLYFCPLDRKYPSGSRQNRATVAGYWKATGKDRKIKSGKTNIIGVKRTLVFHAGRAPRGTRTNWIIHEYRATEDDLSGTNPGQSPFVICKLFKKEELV
How it was run: as §1

GST-ANAC019 NAC domain = target: T2, GST-ANAC019 NAC domain (Arabidopsis thaliana, UniProt Q9C932 14-162); details: protein: recombinant; tags: GST; chain copies: 2; dsDNA, one strand shown
T2 sequence: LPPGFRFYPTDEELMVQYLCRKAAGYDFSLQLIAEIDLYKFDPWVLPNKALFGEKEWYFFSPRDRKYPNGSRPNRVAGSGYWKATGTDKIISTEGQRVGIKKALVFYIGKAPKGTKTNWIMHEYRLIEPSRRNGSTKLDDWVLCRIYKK
How it was run: as §1

GST-ANAC055(1-171) = target: T3, GST-ANAC055(1-171) (Arabidopsis thaliana, UniProt Q9LDY8 1-171); details: protein: recombinant; tags: GST; chain copies: 2; dsDNA, one strand shown
T3 sequence: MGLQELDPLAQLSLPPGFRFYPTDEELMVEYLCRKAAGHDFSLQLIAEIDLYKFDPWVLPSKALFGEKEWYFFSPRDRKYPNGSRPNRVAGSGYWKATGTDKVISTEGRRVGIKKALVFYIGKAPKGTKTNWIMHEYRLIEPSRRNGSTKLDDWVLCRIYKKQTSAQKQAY
How it was run: as §1

GST-ATAF1 NAC domain = target: T4, GST-ATAF1 NAC domain (Arabidopsis thaliana, UniProt Q39013 7-158); details: protein: recombinant; tags: GST; chain copies: 2; dsDNA, one strand shown
T4 sequence: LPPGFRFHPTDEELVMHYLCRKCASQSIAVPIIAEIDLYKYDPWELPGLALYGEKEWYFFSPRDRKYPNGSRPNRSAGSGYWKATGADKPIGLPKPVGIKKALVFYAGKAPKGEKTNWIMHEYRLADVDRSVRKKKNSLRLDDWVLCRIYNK
How it was run: as §1

[1] = target: T5, GST-ANAC092(1-285) full length (Arabidopsis thaliana, UniProt Q9FKA0 1-285); details: protein: recombinant; tags: GST; chain copies: 2; dsDNA, one strand shown
T5 sequence: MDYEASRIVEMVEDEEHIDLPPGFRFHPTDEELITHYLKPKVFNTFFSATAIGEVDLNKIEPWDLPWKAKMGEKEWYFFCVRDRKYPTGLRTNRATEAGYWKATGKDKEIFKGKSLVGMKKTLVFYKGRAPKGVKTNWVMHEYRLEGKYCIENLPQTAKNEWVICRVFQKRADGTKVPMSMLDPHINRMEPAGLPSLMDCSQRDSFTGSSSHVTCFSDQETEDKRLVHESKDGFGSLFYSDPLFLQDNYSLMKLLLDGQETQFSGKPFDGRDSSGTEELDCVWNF
How it was run: as §1

GST-NAP(1-166) = target: T6, GST-NAP(1-166) (Arabidopsis thaliana, UniProt O49255 1-166); details: protein: recombinant; tags: GST; chain copies: 2; dsDNA, one strand shown
T6 sequence: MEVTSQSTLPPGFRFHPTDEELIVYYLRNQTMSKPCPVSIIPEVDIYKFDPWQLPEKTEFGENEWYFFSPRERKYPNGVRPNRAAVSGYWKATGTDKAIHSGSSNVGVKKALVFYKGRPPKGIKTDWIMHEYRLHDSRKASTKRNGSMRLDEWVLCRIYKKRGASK
How it was run: as §1

GST-NST2(1-184) = target: T7, GST-NST2(1-184) (Arabidopsis thaliana, UniProt Q9M274 1-184); details: protein: recombinant; tags: GST; chain copies: 2; dsDNA, one strand shown
T7 sequence: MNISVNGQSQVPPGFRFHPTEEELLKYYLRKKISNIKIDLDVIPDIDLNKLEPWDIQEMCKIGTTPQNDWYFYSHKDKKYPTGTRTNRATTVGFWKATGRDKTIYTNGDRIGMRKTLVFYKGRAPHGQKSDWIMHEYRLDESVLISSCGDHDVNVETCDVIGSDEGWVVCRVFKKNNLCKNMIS
How it was run: as §1

GST-SND1(1-203) = target: T8, GST-SND1(1-203) (Arabidopsis thaliana, UniProt Q9LPI7 1-203); details: protein: recombinant; tags: GST; chain copies: 2; dsDNA, one strand shown
T8 sequence: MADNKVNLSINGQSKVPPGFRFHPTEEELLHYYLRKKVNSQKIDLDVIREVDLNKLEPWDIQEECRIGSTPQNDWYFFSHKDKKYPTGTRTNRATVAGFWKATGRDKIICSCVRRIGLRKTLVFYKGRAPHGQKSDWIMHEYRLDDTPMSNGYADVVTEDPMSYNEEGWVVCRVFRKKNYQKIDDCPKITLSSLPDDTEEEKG
How it was run: as §1

GST-VND3 NAC domain = target: T9, GST-VND3 NAC domain (Arabidopsis thaliana, UniProt Q9FH59 12-162); details: protein: recombinant; tags: GST; chain copies: 2; dsDNA, one strand shown
T9 sequence: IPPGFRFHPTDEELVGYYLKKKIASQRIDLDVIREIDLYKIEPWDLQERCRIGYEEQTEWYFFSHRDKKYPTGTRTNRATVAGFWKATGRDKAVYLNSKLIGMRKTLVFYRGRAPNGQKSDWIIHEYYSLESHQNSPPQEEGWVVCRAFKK
How it was run: as §1

GST-VND7 NAC domain = target: T10, GST-VND7 NAC domain (Arabidopsis thaliana, UniProt Q9C8W9 9-158); details: protein: recombinant; tags: GST; chain copies: 2; dsDNA, one strand shown
T10 sequence: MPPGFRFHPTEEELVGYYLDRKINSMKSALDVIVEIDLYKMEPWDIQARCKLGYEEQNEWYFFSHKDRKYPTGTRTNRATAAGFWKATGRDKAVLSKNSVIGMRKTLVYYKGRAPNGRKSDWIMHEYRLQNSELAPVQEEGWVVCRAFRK
How it was run: as §1

GST-WRKY1(266-371) = GST-WRKY1(266-371) (Arabidopsis thaliana, UniProt Q9SI37 266-371); details: protein: recombinant; tags: GST; dsDNA, one strand shown
Sequence of GST-WRKY1(266-371) (Q9SI37 266-371): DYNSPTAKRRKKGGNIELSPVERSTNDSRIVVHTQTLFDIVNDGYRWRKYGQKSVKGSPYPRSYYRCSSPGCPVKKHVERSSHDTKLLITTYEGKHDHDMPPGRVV
How it was run: as §1

GST-NTL8 NAC domain = target: T11, GST-NTL8 NAC domain (Arabidopsis thaliana, UniProt Q9XIN7 14-156); details: protein: recombinant; tags: GST; chain copies: 2; dsDNA, one strand shown
T11 sequence: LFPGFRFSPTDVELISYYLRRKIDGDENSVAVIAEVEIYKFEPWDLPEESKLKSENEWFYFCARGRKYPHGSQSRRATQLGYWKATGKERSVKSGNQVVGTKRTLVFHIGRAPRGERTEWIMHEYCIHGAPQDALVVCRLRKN
How it was run: as §1

Sequence | binding signal (GST-ANAC092(1-176)) | binding signal (GST-NTL6(1-168)) | binding signal (GST-ANAC019 NAC domain) | binding signal (GST-ANAC055(1-171)) | binding signal (GST-ATAF1 NAC domain) | binding signal [1] | binding signal (GST-NAP(1-166)) | binding signal (GST-NST2(1-184)) | binding signal (GST-SND1(1-203)) | binding signal (GST-VND3 NAC domain) | binding signal (GST-VND7 NAC domain) | binding signal (GST-WRKY1(266-371)) | binding signal (GST-NTL8 NAC domain)
AACGTAGA | 0.21 E-score | 0.145 E-score | 0.0983 E-score | 0.226 E-score | 0.163 E-score | 0.329 E-score | 0.0935 E-score | 0.34 E-score | 0.408 E-score | 0.206 E-score | 0.184 E-score | 0.317 E-score | –
AAGTAAGT | 0.249 E-score | 0.412 E-score | 0.189 E-score | 0.164 E-score | 0.199 E-score | 0.259 E-score | 0.135 E-score | 0.181 E-score | 0.282 E-score | 0.217 E-score | 0.135 E-score | 0.2 E-score | 0.267 E-score
CTTACCCC | 0.192 E-score | 0.322 E-score | 0.132 E-score | 0.191 E-score | 0.0855 E-score | 0.179 E-score | 0.096 E-score | 0.175 E-score | 0.198 E-score | 0.101 E-score | 0.149 E-score | 0.0524 E-score | 0.405 E-score
TAACGTAA | 0.452 E-score | 0.135 E-score | 0.25 E-score | 0.254 E-score | 0.34 E-score | 0.449 E-score | 0.309 E-score | 0.402 E-score | 0.488 E-score | 0.375 E-score | 0.413 E-score | 0.0682 E-score | 0.174 E-score
ACGTAAGT | 0.357 E-score | 0.212 E-score | 0.418 E-score | 0.402 E-score | 0.407 E-score | 0.39 E-score | 0.344 E-score | 0.233 E-score | 0.35 E-score | 0.414 E-score | 0.42 E-score | 0.112 E-score | 0.125 E-score
AAATTGAC | 0.173 E-score | 0.156 E-score | 0.134 E-score | 0.213 E-score | 0.228 E-score | 0.139 E-score | 0.136 E-score | 0.194 E-score | 0.2 E-score | 0.228 E-score | 0.0875 E-score | 0.45 E-score | 0.0641 E-score
ACACGACA | 0.421 E-score | 0.0953 E-score | 0.452 E-score | 0.438 E-score | 0.339 E-score | 0.417 E-score | 0.36 E-score | 0.19 E-score | 0.14 E-score | 0.399 E-score | 0.424 E-score | 0.0821 E-score | 0.0912 E-score
CTACGTTA | 0.323 E-score | 0.0691 E-score | 0.152 E-score | 0.144 E-score | 0.228 E-score | 0.382 E-score | 0.135 E-score | 0.335 E-score | 0.478 E-score | 0.24 E-score | 0.164 E-score | 0.0835 E-score | –
AGACGTGA | 0.217 E-score | 0.0777 E-score | 0.425 E-score | 0.368 E-score | 0.356 E-score | 0.272 E-score | 0.223 E-score | 0.157 E-score | 0.25 E-score | 0.358 E-score | 0.348 E-score | 0.116 E-score | 0.116 E-score
ACGCAAAG | 0.455 E-score | 0.102 E-score | 0.273 E-score | 0.228 E-score | 0.256 E-score | 0.452 E-score | 0.295 E-score | 0.331 E-score | 0.407 E-score | 0.374 E-score | 0.346 E-score | 0.16 E-score | 0.19 E-score
GACGTAAC | 0.354 E-score | 0.088 E-score | 0.355 E-score | 0.369 E-score | 0.268 E-score | 0.4 E-score | 0.409 E-score | 0.24 E-score | 0.392 E-score | 0.367 E-score | 0.296 E-score | 0.152 E-score | 0.204 E-score
